Data: the supplement of paper PMC8183993
Values joined by “and” are separate entries in the source; they are usually repeats but may differ in a detail not shown here. Equal entries are not always repeated. Structures can show the parent of a compound that is named as a salt. ± gives the standard deviation of the averaged measurements. Whole data set: some 3,200 compounds, median “nuclei count (viability) relative to DMSO” near 99, cut for the lowest 2% near 16. What follows is part of a selection rich in the lowest values, with near analogues and random picks from the rest.

system: U2OS; assay: nuclei count (viability) relative to DMSO (% of DMSO); higher = more viable cells; settings: 10 µM; 24 h
Protocol: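 Primary image-based screen in U2OS cells: compounds at 10 uM for 24 h, then a 1 h o-propargyl-puromycin (OPP) pulse, click labelling, and high-throughput microscopy. Mean cytoplasmic OPP intensity and nuclei count were normalised to DMSO wells within each plate (DMSO = 100) and averaged over triplicate plates.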

| SMILES | nuclei count |
| --- | --- |
| Nc1[nH]nc2nc3ccccc3nc12 | 98.5 |
| CCC(=O)N1CCN(c2ccc(-n3c(=O)ccc4cnc5ccc(-c6cnc7ccccc7c6)cc5c43)cc2C(F)(F)F)CC1 [Torin 1] | 80.4 |
| COc1ccc(-c2ccc3ncc4c(c3c2)n(-c2ccc(N3CCNCC3)c(C(F)(F)F)c2)c(=O)n4C)cn1 | 16.4 ± 5.4 |
| Nc1ccc(-c2ccc3ncc4ccc(=O)n(-c5cccc(C(F)(F)F)c5)c4c3c2)cn1 [Torin 2] | 27.7 ± 1.8 |
| O=C1[C@@H]2[C@H]3CC[C@H](C3)[C@@H]2C(=O)N1C[C@@H]1CCCC[C@H]1CN1CCN(c2nsc3ccccc23)CC1 [Lurasidone HCl] | 102 |
| CCN1CCN(c2ccc(Nc3cc(N(C)C(=O)Nc4c(Cl)c(OC)cc(OC)c4Cl)ncn3)cc2)CC1 | 96.4 |
| CC(C)[C@H](NS(=O)(=O)c1ccc(-c2ccc(Br)cc2)cc1)C(=O)O | 97.3 |
| CC1(C)C[C@@H]1C(=O)N/C(=C\CCCCSC[C@H](N)C(=O)O)C(=O)O [Cilastatin] | 91.5 |
| CC1(C)C[C@@H]1C(=O)N/C(=C\CCCCSC[C@H](N)C(=O)O)C(=O)O [Cilastatin sodium] | 96.7 |
| COC1=CC(c2cc3ccccc3[nH]2)=N/C1=C\c1[nH]c(C)cc1C [Obatoclax mesylate (GX15-070)] | 45.5 |
| CC[C@]1(O)C[C@H]2CN(CCc3c([nH]c4ccccc34)[C@@](C(=O)OC)(c3cc4c(cc3OC)N(C=O)[C@H]3[C@@](O)(C(=O)OC)[C@H](OC(C)=O)[C@]5(CC)C=CCN6CC[C@]43[C@@H]65)C2)C1 [Vincristine] | 18.1 |
| CCC1=C[C@@H]2CN(C1)Cc1c([nH]c3ccccc13)[C@@](C(=O)OC)(c1cc3c(cc1OC)N(C)[C@H]1[C@@](O)(C(=O)OC)[C@H](OC(C)=O)[C@]4(CC)C=CCN5CC[C@]31[C@@H]54)C2 [Vinorelbine (Navelbine)] | 16.1 |
| CC[C@]1(O)C[C@@H]2CN(CCc3c([nH]c4ccccc34)[C@@](C(=O)OC)(c3cc4c(cc3OC)N(C)[C@H]3[C@@](O)(C(=O)OC)[C@H](OC(C)=O)[C@]5(CC)C=CCN6CC[C@]43[C@@H]65)C2)C1 [Vinblastine] | 100 |
| CC[C@]1(O)C[C@H]2CN(CCc3c([nH]c4ccccc34)[C@@](C(=O)OC)(c3cc4c(cc3OC)N(C=O)[C@H]3[C@@](O)(C(=O)OC)[C@H](OC(C)=O)[C@]5(CC)C=CCN6CC[C@]43[C@@H]65)C2)C1 [Vincristine sulfate] | 17.8 |
| CC[C@]12C=CCN3CC[C@@]4(c5cc([C@@]6(C(=O)OC)C[C@@H]7C[C@@H](C(C)(F)F)CN(Cc8c6[nH]c6ccccc86)C7)c(OC)cc5N(C)[C@H]4[C@@](O)(C(=O)OC)[C@@H]1OC(C)=O)[C@@H]32 [Vinflunine Tartrate] | 14.1 |
| CC[C@]1(O)C[C@@H]2CN(CCc3c([nH]c4ccccc34)[C@@](C(=O)OC)(c3cc4c(cc3OC)N(C)[C@H]3[C@@](O)(C(=O)OC)[C@H](OC(C)=O)[C@]5(CC)C=CCN6CC[C@]43[C@@H]65)C2)C1 [Vinblastine sulfate] | 16.8 |
| O=C(c1cc(O)c(O)c(O)c1)c1ccc(O)c(O)c1O [Exifone] | 94.1 |
| COc1ccccc1N1CCN(CCN(C(=O)C2CCCCC2)c2ccccn2)CC1 | 101 |
| Cn1nc(C(C)(C)C)cc1C(=O)N[C@@H](Cc1cccc(Cl)c1)C(=O)NCC#N [Cathepsin Inhibitor 1] | 107 |
| CC(C)c1cc(C(C)C)c(CC(=O)NS(=O)(=O)Oc2c(C(C)C)cccc2C(C)C)c(C(C)C)c1 [Avasimibe (CI-1011)] | 99.4 |
| NC(N)=S [Thiourea] | 103 |
| Nc1nc(N)c2nc(-c3cccc(O)c3)cnc2n1 | 94.7 ± 4.5 |

| SMILES | nuclei count |
| --- | --- |
| c1ccc2sc(N3CCN(Cc4ccc5c(c4)OCO5)CC3)nc2c1 [2-[1-(4-Piperonyl)piperazinyl]benzothiazole] | 111 |
| CC(C)C[C@H](NC(=O)[C@H](CCc1ccccc1)NC(=O)CN1CCOCC1)C(=O)N[C@@H](Cc1ccccc1)C(=O)N[C@@H](CC(C)C)C(=O)[C@@]1(C)CO1 [Carfilzomib (PR-171)] | 7.25 |
| C[C@H](N[C@@H](CCc1ccccc1)C(=O)O)C(=O)N1CCC[C@H]1C(=O)O [Enalaprilat dihydrate] | 94.3 |
| CC(C)c1nc(CN(C)C(=O)N[C@@H](CCN2CCOCC2)C(=O)N[C@H](CC[C@H](Cc2ccccc2)NC(=O)OCc2cncs2)Cc2ccccc2)cs1 [Cobicistat (GS-9350)] | 96.2 |
| CC1OC2(CS1)CN1CCC2CC1 (stereo not given) [Cevimeline hydrochloride] | 101 |
| Cc1ccc(C(=O)c2cc(/C=C/C(=O)NO)n(C)c2)cc1 | 92.7 |
| CN(Cc1ccccc1)C(=O)[C@H](Cc1ccc2ccccc2c1)NC(=O)[C@@H]1C[C@@H](O)CN1C(=O)c1cn(C)c2ccccc12 | 98 |
| Cc1cc2c(cc1C1(c3ccc(C(=O)O)cn3)CC1)C(C)(C)CCC2(C)C | 102 |
| CCc1cncnc1N1CCN(Cc2nc3ccc(C(F)(F)F)cc3[nH]2)CC1 | 99.88 ± 0.89 |
| Cc1nc2ccc(NC(=O)Nc3ccnc4cccnc34)cc2o1 | 99.6 |
| Cc1c(C(=O)NC2CCCCC2)sc2nc3ccc(N)cc3n12 | 99.5 |
| NC(=O)Nc1cc(-c2cccc(F)c2)sc1C(=O)N[C@H]1CCCNC1 | 7.62 |
| NC(=O)Nc1sc(-c2ccc(F)cc2)cc1C(N)=O | 47 ± 0.38 |
| Cc1ccc2c(c1)C(=O)C1(O)CCN(c3ccccc3)C1=N2 (stereo not given) [(?)-Blebbistatin] | 96.3 |
| CC(C(=O)Nc1cccc(/N=C/c2c(O)ccc3ccccc23)c1)c1ccccc1 (stereo not given) [Salermide] | 101 |
| Cc1cc(/C=C/c2ccc3cc(N(C)C)ccc3[n+]2C)c(C)n1-c1ccccc1 [Pyrvinium pamoate] | 6.32 |
| CN1CCN(CCc2ccc(Cl)c(Cl)c2)CC1 [BD 1063 dihydrochloride] | 104 |
| OC(c1ccccc1)C1CCN(CCc2ccccc2)CC1 (stereo not given) | 99.4 |
| NS(=O)(=O)c1cccc2c1c([N+](=O)[O-])cc1nc(O)c(O)nc12 | 98.7 |
| NS(=O)(=O)c1cccc2c1c([N+](=O)[O-])cc1nc(O)c(O)nc12 [NBQX disodium salt] | 109 |
| COc1cc(N2CCC(N)CC2)ccc1Nc1ncc(Cl)c(-c2c[nH]c3ccccc23)n1 | 7.03 |
| CCOc1cc(N2CCC(O)CC2)ccc1Nc1ncc2c(n1)N(C)c1ccccc1C(=O)N2C | 95.5 |

| SMILES | nuclei count |
| --- | --- |
| CNC(=O)c1ccccc1Nc1nc(Nc2ccc(N3CCOCC3)cc2OC)ncc1Cl | 38.9 ± 1.6 |
| CN(C(=O)c1ccc(F)cc1C(F)(F)F)C1CCN(c2nnc(-c3ccnn3C)c3ccccc23)CC1 | 101 |
| C1=N/C2=N/c3ccc(OCCN4CCCC4)c(c3)COC/C=C/COCc3cccc(c3)C(=C1)N2 [Pacritinib (SB1518)] | 16.7 |
| Cn1c(CNc2ccc(C(=N)N)cc2)nc2cc(C(=O)N(CCC(=O)O)c3ccccn3)ccc21 [BIBR 953 (Dabigatran etexilate, Pradaxa)] | 108 |
| N=C(N)NC(=N)Nc1ccccc1 [1-Phenylbiguanide hydrochloride] | 95.6 |
| Cn1cc(C2=C(c3cn(CCCSC(=N)N)c4ccccc34)C(=O)NC2=O)c2ccccc21 [Ro 31-8220 Mesylate] | 29.7 |
| Cn1cc(C2=C(c3ccc(Cl)cc3Cl)C(=O)NC2=O)c2ccccc21 | 94.8 and 92.7 |
| Cn1cc(C2=C(c3cn(CCCSC(=N)N)c4ccccc34)C(=O)NC2=O)c2ccccc21 [Ro 31-8220 mesylate] | 10.6 |
| CN(C)CCCn1cc(C2=C(c3c[nH]c4ccccc34)C(=O)NC2=O)c2ccccc21 | 55.6 and 47.3 |
| O=C(O)CCC/C=C\C[C@@H]1CO[C@H](C(F)(F)F)O[C@@H]1c1ccccc1O | 102 |
| O=C(O)CNC(=O)C(CS)Cc1ccccc1 (racemic) [DL-Thiorphan] | 113 |
| CNC(C)C1CCC(N)C(OC2C(N)CC(N)C(OC3OCC(C)(O)C(NC)C3O)C2O)O1 (stereo not given) [Gentamycin sulfate (Gentacycol)] | 79.5 |
| CC(C)c1noc(N2CCC(COc3ccc(-c4ccc(S(C)(=O)=O)cc4)nc3)CC2)n1 | 109 |
| C=C(NC(=O)C(=C)NC(=O)c1csc(C2=N[C@@H]3c4csc(n4)[C@H]4NC(=O)c5csc(n5)[C@H]([C@](C)(O)[C@@H](C)O)NC(=O)[C@H]5CSC(=N5)/C(=C/C)NC(=O)[C@H]([C@@H](C)O)NC(=O)c5csc(n5)[C@]3(CC2)NC(=O)[C@H](C)NC(=O)C(=C)NC(=O)[C@H](C)NC(=O)[C@H]([C@@H](C)CC)N[C@@H]2C=Cc3c([C@H](C)O)cc(nc3[C@H]2O)C(=O)O[C@@H]4C)n1)C(N)=O [Thiostrepton] | 16.2 |
| CC(=O)OC[C@H]1O[C@@H]([S-])[C@H](OC(C)=O)[C@@H](OC(C)=O)[C@@H]1OC(C)=O.CCP(CC)CC.[Au+] [Auranofin] | 13.4 |
| CCN(C(=O)CO)[C@H]1CN(/C(=N\C#N)Nc2cccc(OC(F)F)c2)N=C1c1ccc(Cl)c(Cl)c1 | 111 |
| CN1CCN(c2nc(C3=C(c4c[nH]c5ccccc45)C(=O)NC3=O)c3ccccc3n2)CC1 [Sotrastaurin (AEB071)] | 95.2 ± 3.4 |
| O=C(/C=C/c1ccc(O)cc1)CC(=O)/C=C/c1ccc(O)cc1 [bis-demethoxycurcumin] | 93.2 |
| C=CC(=O)Nc1cccc(Nc2nc(Nc3ccc(N4CCN(C(C)=O)CC4)cc3OC)ncc2C(F)(F)F)c1 | 57.6 |
| CC(=O)NCC(=O)N1[C@@H]2CC[C@H]1c1ccc(Nc3ncc(C(F)(F)F)c(NC4CCC4)n3)cc12 | 16.4 |
| C=CC(=O)Nc1cccc(Nc2nc(Nc3ccc(NC4CN(CCF)C4)cc3OC)ncc2C(F)(F)F)c1 | 20.7 |
